Measured values as given in ChEMBL document CHEMBL2218924, “A broad activity screen in support of a chemogenomic map for kinase signalling research and drug discovery” (Biochem J, 2013).

Key:
[1] = target: T1, Ephrin type-A receptor 3 (Homo sapiens) (UniProt P29320); conditions: at 10 µM
T1 sequence (whole entry): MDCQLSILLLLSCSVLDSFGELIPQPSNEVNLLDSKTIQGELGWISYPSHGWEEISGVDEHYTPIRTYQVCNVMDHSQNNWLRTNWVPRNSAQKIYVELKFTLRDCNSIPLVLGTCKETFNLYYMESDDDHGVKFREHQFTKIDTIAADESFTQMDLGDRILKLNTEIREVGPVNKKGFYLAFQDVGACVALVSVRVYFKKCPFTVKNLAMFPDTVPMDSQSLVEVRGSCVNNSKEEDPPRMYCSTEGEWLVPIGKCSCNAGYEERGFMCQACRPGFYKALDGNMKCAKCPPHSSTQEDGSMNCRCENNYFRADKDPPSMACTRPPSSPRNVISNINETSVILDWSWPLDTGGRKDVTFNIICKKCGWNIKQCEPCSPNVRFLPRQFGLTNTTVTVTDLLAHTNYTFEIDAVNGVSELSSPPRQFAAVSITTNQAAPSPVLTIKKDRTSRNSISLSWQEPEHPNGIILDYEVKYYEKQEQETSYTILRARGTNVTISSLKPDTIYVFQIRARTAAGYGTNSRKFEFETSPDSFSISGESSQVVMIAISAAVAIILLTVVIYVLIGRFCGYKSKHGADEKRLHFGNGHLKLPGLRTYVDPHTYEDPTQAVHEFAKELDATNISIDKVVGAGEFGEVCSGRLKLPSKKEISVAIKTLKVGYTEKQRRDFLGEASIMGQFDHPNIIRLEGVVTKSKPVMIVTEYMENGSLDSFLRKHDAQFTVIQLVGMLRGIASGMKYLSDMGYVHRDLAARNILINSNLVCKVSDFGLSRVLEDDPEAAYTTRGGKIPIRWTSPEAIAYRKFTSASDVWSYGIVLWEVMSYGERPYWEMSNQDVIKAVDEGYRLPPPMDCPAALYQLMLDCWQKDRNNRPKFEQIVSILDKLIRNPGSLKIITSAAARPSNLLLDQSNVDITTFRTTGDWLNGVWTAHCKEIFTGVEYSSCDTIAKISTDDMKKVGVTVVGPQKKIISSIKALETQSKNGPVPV

[2] = target: Ephrin type-A receptor 5 (Homo sapiens) (UniProt P54756); conditions: at 1 µM
[3] = target: Ephrin type-A receptor 5 (Homo sapiens) (UniProt P54756); conditions: at 10 µM
[4] = target: Ephrin type-A receptor 7 (Homo sapiens) (UniProt Q15375); conditions: at 1 µM
[5] = target: Ephrin type-A receptor 7 (Homo sapiens) (UniProt Q15375); conditions: at 10 µM
[6] = target: T2, Ephrin type-A receptor 8 (Homo sapiens) (UniProt P29322); conditions: at 1 µM
T2 sequence (whole entry): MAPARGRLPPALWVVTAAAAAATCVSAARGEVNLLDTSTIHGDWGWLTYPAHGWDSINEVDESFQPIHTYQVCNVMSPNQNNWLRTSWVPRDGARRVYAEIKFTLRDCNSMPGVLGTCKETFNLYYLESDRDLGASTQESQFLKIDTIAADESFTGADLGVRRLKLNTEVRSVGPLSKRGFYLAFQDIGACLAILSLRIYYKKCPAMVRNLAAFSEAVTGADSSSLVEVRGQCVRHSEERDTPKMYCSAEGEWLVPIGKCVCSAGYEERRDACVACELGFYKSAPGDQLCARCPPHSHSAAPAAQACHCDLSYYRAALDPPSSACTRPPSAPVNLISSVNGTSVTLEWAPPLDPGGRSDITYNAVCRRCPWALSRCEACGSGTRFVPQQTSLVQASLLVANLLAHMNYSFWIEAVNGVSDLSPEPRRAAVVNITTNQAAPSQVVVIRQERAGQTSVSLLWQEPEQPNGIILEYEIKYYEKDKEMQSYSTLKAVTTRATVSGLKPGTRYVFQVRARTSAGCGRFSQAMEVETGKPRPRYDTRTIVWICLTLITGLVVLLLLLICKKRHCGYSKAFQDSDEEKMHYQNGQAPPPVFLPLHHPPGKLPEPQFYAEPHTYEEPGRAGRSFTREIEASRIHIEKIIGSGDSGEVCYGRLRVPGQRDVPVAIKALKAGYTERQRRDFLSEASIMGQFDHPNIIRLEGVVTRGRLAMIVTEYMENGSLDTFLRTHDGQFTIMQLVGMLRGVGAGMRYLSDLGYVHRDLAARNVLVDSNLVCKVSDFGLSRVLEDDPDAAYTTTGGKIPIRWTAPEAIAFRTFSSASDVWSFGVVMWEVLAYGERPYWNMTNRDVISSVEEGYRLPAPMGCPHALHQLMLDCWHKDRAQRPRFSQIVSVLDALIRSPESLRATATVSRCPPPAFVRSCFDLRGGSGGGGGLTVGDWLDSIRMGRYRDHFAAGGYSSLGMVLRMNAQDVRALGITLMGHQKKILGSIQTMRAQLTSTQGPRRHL

[7] = target: T2, Ephrin type-A receptor 8 (Homo sapiens); conditions: at 10 µM
[8] = target: T3, Ephrin type-B receptor 1 (Homo sapiens) (UniProt P54762); conditions: at 1 µM
T3 sequence (whole entry): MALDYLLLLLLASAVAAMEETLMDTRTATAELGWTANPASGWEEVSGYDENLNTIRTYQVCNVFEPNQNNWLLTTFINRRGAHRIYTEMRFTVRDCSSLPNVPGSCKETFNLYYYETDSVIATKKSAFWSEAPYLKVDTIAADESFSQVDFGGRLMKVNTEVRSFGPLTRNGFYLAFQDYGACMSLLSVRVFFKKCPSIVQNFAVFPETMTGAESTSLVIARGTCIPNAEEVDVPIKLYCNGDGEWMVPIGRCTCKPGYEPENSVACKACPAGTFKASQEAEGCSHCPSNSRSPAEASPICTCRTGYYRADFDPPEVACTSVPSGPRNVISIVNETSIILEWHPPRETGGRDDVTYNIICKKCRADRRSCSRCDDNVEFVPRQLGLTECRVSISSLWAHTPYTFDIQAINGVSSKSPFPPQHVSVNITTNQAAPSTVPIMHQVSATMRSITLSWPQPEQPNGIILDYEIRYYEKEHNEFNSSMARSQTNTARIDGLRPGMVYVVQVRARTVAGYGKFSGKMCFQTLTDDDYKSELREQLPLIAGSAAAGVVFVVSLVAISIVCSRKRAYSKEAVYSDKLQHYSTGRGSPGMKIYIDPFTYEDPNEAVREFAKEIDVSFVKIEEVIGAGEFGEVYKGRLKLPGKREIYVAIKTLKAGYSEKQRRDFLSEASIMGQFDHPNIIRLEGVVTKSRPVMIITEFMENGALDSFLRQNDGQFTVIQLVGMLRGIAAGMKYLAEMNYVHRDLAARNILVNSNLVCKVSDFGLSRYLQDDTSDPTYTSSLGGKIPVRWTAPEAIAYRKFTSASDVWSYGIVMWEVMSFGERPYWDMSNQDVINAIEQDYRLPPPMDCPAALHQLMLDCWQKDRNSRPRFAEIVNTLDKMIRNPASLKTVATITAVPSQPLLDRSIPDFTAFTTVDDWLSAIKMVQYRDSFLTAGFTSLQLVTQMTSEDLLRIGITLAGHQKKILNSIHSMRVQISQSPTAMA

[9] = target: T3, Ephrin type-B receptor 1 (Homo sapiens); conditions: at 10 µM
[10] = target: T4, Ephrin type-B receptor 2 (Homo sapiens) (UniProt P29323); conditions: at 1 µM
T4 sequence (whole entry): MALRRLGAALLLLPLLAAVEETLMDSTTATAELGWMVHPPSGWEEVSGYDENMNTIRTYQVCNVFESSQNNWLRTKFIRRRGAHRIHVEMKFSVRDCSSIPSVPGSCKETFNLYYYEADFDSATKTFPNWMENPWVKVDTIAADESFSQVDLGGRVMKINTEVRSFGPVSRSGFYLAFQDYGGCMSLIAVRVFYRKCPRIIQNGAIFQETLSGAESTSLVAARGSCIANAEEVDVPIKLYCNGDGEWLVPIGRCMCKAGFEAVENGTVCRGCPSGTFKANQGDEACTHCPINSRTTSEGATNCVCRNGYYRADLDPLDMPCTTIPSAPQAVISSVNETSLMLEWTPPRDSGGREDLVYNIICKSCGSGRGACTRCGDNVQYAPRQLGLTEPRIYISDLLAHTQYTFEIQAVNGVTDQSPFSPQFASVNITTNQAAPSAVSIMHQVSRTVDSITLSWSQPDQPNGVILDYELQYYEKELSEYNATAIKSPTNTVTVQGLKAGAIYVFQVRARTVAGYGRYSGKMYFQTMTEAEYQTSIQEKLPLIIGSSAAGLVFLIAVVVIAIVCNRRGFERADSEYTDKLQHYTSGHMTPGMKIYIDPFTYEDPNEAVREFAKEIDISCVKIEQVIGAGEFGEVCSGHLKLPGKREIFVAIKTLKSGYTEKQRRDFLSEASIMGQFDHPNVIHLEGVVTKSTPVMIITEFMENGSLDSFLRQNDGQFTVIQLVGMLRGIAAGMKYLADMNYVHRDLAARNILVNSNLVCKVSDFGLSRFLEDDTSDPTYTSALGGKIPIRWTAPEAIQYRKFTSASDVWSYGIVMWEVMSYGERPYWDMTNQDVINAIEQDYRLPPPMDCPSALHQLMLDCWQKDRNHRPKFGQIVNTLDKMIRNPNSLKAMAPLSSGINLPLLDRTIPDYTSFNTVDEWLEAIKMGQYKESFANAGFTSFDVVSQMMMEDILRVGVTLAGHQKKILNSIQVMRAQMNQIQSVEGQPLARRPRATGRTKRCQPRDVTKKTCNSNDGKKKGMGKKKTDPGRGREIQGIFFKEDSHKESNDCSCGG

[11] = target: T4, Ephrin type-B receptor 2 (Homo sapiens); conditions: at 10 µM
[12] = target: T5, Ephrin type-B receptor 4 (Homo sapiens) (UniProt P54760); conditions: at 1 µM
T5 sequence (whole entry): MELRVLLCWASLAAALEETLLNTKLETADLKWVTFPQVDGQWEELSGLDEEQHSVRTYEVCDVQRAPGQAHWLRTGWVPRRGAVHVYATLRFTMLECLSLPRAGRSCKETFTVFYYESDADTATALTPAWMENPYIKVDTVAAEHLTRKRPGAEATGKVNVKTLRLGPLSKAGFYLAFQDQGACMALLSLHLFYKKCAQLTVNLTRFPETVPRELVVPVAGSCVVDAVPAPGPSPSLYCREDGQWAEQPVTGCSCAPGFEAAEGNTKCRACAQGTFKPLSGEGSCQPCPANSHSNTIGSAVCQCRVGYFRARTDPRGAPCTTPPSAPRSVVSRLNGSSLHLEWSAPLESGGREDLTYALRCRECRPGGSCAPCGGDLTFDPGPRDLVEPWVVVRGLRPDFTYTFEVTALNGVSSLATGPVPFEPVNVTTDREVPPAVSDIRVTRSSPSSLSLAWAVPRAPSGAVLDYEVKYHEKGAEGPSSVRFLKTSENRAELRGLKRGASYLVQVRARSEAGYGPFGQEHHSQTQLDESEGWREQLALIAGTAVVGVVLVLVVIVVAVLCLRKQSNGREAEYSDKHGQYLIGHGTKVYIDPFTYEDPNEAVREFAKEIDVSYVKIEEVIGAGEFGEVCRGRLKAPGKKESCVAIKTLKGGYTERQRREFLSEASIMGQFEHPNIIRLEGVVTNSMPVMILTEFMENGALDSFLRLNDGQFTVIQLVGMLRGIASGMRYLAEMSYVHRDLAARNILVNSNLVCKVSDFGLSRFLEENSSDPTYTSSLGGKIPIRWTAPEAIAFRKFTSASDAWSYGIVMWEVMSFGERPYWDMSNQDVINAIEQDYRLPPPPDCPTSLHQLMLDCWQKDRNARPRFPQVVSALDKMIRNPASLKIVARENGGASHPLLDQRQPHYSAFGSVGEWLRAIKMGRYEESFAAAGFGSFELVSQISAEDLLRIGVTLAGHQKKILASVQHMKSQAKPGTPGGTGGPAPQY

[13] = target: T5, Ephrin type-B receptor 4 (Homo sapiens); conditions: at 10 µM
[14] = target: Focal adhesion kinase 1 (Homo sapiens) (UniProt Q05397); conditions: at 1 µM
Sequence of Focal adhesion kinase 1 (Homo sapiens) (Q05397 2-1052 limits assumed): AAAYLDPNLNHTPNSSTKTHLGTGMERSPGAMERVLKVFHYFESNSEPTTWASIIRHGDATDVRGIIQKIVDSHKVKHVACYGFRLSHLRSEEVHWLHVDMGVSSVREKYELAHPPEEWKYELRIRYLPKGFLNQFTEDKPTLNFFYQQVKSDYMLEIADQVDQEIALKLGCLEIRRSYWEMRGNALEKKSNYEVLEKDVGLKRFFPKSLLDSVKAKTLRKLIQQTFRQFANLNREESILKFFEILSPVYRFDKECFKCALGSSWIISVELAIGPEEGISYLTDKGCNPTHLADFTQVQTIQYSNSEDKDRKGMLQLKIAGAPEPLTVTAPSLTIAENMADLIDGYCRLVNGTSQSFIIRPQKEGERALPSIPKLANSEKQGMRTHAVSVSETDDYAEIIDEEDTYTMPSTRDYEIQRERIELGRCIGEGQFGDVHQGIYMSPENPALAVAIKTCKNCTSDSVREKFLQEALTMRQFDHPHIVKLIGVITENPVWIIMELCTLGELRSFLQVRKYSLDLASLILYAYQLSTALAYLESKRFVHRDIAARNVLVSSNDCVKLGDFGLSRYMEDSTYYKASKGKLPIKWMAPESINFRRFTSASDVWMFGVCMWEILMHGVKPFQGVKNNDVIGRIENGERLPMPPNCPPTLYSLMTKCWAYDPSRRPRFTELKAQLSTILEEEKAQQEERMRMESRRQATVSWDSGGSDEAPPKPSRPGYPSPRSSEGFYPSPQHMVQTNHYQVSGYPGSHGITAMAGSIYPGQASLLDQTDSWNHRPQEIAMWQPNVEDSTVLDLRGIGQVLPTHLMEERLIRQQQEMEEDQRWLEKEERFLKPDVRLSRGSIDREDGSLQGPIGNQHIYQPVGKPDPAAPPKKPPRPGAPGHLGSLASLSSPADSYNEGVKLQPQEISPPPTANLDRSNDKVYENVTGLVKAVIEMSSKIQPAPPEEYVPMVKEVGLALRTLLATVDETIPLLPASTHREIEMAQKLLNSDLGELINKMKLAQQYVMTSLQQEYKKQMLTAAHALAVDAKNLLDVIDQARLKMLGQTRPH

Sequence of Ephrin type-A receptor 5 (Homo sapiens) (P54756 whole entry): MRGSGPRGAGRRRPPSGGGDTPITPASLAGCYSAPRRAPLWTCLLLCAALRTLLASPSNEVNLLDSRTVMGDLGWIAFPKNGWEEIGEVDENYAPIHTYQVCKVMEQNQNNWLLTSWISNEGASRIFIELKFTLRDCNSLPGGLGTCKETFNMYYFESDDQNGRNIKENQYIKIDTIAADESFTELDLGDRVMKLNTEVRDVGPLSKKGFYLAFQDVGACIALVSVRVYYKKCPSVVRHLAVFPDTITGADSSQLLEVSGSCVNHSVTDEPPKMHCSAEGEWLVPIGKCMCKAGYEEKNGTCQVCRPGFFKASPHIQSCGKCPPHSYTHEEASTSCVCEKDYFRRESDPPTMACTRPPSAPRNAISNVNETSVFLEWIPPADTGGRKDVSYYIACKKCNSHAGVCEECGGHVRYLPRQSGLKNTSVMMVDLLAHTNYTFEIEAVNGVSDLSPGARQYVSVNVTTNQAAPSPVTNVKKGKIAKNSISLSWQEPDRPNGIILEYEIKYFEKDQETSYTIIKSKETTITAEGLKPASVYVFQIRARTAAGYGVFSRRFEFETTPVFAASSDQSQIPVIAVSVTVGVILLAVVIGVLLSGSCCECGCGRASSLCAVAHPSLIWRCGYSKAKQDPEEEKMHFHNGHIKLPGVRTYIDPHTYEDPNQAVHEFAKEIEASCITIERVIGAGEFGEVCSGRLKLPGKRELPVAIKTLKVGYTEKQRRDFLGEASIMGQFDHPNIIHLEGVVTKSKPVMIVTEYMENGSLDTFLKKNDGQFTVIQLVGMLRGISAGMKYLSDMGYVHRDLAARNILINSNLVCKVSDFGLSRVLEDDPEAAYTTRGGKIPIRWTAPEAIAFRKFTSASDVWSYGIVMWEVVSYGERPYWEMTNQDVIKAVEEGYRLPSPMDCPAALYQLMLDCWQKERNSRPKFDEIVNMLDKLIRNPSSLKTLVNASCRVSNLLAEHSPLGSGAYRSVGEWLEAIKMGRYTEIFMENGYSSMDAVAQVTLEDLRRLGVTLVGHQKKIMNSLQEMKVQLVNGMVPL
Sequence of Ephrin type-A receptor 7 (Homo sapiens) (Q15375 28-998 limits assumed): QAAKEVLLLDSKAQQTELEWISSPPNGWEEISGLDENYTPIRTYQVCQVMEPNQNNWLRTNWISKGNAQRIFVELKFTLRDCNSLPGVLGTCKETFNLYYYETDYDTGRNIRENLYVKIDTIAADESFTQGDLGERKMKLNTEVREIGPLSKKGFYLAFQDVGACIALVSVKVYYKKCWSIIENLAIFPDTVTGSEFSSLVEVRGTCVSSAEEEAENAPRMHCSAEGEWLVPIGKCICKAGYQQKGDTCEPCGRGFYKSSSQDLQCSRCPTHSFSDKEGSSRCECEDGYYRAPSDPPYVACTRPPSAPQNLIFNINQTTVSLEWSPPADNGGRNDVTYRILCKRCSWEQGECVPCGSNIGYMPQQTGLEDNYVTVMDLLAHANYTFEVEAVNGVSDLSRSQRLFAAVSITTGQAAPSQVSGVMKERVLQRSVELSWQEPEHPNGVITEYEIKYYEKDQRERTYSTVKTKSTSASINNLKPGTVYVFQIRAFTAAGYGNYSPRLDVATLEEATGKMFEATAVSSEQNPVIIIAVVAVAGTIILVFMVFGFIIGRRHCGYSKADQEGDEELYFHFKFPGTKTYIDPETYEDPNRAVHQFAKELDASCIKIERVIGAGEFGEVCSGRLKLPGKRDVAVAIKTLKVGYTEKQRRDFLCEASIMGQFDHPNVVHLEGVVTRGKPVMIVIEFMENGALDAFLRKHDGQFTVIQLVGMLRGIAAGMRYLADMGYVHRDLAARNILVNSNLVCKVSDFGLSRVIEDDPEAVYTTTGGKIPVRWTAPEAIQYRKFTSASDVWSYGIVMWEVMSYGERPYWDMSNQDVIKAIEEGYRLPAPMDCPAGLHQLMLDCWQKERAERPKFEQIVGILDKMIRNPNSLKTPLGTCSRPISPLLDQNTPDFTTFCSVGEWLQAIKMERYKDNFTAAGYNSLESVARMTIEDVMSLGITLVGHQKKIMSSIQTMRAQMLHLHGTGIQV

SMILES: CCCCc1c(-c2ccc(O)cc2)[nH]c2nccnc12
- residual activity [1]: 30%
- residual activity [2]: 95%
- residual activity [3]: 66%
- residual activity [4]: 83%
- residual activity [5]: 39%
- residual activity [6]: 90%
- residual activity [7]: 58%
- residual activity [8]: 64%
- residual activity [9]: 22%
- residual activity [10]: 96%
- residual activity [11]: 82%
- residual activity [12]: 74%
- residual activity [13]: 16%
- residual activity [14]: 76%
